{"source": "PubChem BioAssay (NCI)", "note": "About 79,000 compounds went through this panel and 15% of them were active in at least one assay; those are over-represented in the sample as a whole. A number with no mark means an inactive call. Cut-off read from the data, not from the text of the source: active = growth inhibition above about 70%; inactive = the rest."}
{"test": "NCI Yeast Anticancer Drug Screen. Data for the rad50 strain (AID 155);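 note: 0% = growth of vehicle-only cultures of the same strain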", "settings": "S. cerevisiae rad50 strain growth inhibition; at 50.0 µM; stronger effect = higher value", "how_it_was_run": "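Cells are treated with compound, grown, and their growth is then scored against vehicle-only cultures of the same repair-deficient yeast strain.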", "units": {"growth inhibition": "%"}}
{"smiles": "COc1ccc2nc(NC(=O)C(=O)C(C#N)c3ccc(CC#N)cc3)sc2c1", "note": "(stereo unspecified)", "growth inhibition": -4.3}
{"smiles": "O=C(c1cccc(Cl)c1)c1cccc2ccccc12", "growth inhibition": -1.7}
{"smiles": "CN=C1N[N+]2=CCCCC2S1", "note": "(stereo unspecified)", "growth inhibition": 17.8}
{"smiles": "CC(=O)NC1=NC(=O)/C(=C/Cc2cccs2)N1C", "growth inhibition": 6.8}
{"smiles": "CC(=O)[C@H]1CC[C@H]2[C@@H]3CC[C@H]4C[C@@H](OC(c5ccccc5)(c5ccccc5)c5ccccc5)CC[C@]4(C)[C@H]3CC[C@]12C", "growth inhibition": -3.55}
{"smiles": "Cc1nn(C(=O)c2ccccn2)c(-c2ccccc2)c1N=Nc1ccc(S(=O)(=O)Nc2ncccn2)cc1", "growth inhibition": 26.4}
{"smiles": "c1ccc(-c2nc3c(N4CCOCC4)ncnc3o2)cc1", "growth inhibition": -3.25}
{"smiles": "CC(=O)Nc1cc(F)c(N=Nc2ccc([N+](=O)[O-])cc2)c(F)c1", "growth inhibition": -9.5}
{"smiles": "CCCCCCCCCCOc1ccc(OCCCCCCCCC)cc1", "growth inhibition": 15.5}
{"smiles": "O=C1OC2=C(CCCCC2)C(N2CCCCC2)C12SCCCS2", "note": "(stereo unspecified)", "growth inhibition": -7.9}
{"smiles": "O=C(CSSCC(=O)Nc1ccccc1O)Nc1ccccc1O", "growth inhibition": -11.2}
{"smiles": "COc1ccc(/C=C2/C[N+](C)(C)C/C(=C/c3ccc(OC)cc3)C2=O)cc1", "growth inhibition": 10.3}
{"smiles": "Nc1nc2c(C(=O)c3ccco3)nnn2c2cccc(Cl)c12", "growth inhibition": 10.7}
{"smiles": "Nc1cc(S(=O)(=O)O)nc(N)[n+]1[O-]", "growth inhibition": 1.55}
{"smiles": "c1cc(CCc2ccncc2)ccn1", "growth inhibition": 21.9}
{"smiles": "CN(C)CCn1c(CO)nc2c1c(=O)n(C)c(=O)n2C", "growth inhibition": -9.95}
